The text below walks through data of PubChem BioAssay (NCATS).

SMILES strings stand for the structures. Inconclusive results are not listed. Active and inactive are the calls of the source. Calls follow the shape of the dose curve; as a rule, active = well fitted curve in the direction sought with a large enough effect; inconclusive = small, poorly fitted or top-dose-only effect, or another doubt; inactive = no such curve, though single readings can be large; an effect the other way counts as inactive or inconclusive.

Glucagon-like peptide 1 receptor (Homo sapiens), sequence (P43220 whole entry, looked up): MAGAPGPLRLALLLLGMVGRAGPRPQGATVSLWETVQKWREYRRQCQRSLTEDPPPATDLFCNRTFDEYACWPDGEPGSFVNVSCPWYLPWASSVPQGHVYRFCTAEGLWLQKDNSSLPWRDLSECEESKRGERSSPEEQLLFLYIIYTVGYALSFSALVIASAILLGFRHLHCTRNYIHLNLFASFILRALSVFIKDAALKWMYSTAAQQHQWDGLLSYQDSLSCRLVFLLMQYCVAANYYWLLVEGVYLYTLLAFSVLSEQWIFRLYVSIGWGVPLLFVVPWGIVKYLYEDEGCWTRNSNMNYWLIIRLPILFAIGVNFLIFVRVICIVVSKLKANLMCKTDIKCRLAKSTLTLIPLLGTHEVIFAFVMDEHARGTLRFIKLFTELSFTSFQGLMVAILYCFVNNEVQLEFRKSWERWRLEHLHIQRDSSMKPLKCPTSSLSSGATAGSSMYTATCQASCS

One assay addresses Glucagon-like peptide 1 receptor (Homo sapiens) (UniProt P43220). The assay is described as follows: qHTS of GLP-1 Receptor Agonists: LOPAC Validation (AID 624148).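 Also: higher luminescence signal means agonism.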 The settings on record: GLP-1R agonist cell assay; series mostly up to 46.1 µM. The method, boiled down: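 HEK293 cells stably co-expressing GLP-1R and a cAMP-responsive luciferase reporter, plated 12 hours before compound, then incubated 4-6 hr at 37 deg C. Luminescence read 12 min after detection reagent.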
Consider `NC(N)=NCCC[C@H](N)C(=O)O`, for which the compound was called inactive.
On the same count and under the same terms, for `CNCCC(Oc1ccc(C(F)(F)F)cc1)c1ccccc1` (configuration not stated) the value was “inactive”; for `CC(CN1c2ccccc2Sc2ccccc21)N(C)C` (configuration not stated), “inactive”; for `CN1CCN(C2Cc3ccccc3Sc3ccc(Cl)cc32)CC1` (configuration not stated), “inactive”.
On the same count and under the same terms, for `CC1=C(CC(=O)O)c2cc(F)ccc2/C1=C\c1ccc(S(C)(=O)=O)cc1` the value was “inactive”.
Turning to `OCc1cc(C(O)CNCCCCCCOCCCCc2ccccc2)ccc1O` (configuration not stated), the compound was called inactive.
As to `CN(C)CCCN1c2ccccc2Sc2ccc(Cl)cc21`, the outcome was inactive.
The same measure, in the same setting: for `COC(=O)C1=C(C)NC(C)=C(C(=O)OC)C1c1ccccc1[N+](=O)[O-]` the value was “inactive”; for `CSc1ccc2c(c1)C(N1CCN(C)CC1)Cc1ccccc1S2` (configuration not stated), “inactive”; for `N=c1c[n+](N2CCOCC2)[n-]o1`, “inactive”.
Still for that read-out and setting: for `CN(C)CC[C@@H](c1ccc(Cl)cc1)c1ccccn1` the value was “inactive”; for `Nc1cc(=O)[nH]c(N)n1`, “inactive”; for `CCN(CC)CCCC(C)Nc1c2ccc(Cl)cc2nc2ccc(OC)cc12` (configuration not stated), “inactive”.
Still for that read-out and setting: for `COc1ccc(Cl)cc1C(=O)NCCc1ccc(S(=O)(=O)NC(=O)NC2CCCCC2)cc1` the value was “inactive”; for `CCCn1cnc2c1c(=O)n(CCCCC(C)=O)c(=O)n2C`, “inactive”.
As for `CC(CN(C)C)CN1c2ccccc2CCc2ccccc21` (configuration not stated), the compound was called inactive.

System in another assay: not listed separately
Put plainly: qHTS of Nrf2 Activators: LOPAC Validation (AID 624149). Particulars: Nrf2/ARE reporter cell assay; series mostly up to 46.1 µM. In short, it runs like this:
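AREc32_Fluc cells, 1000/well, OPTI-MEM + 5% FBS, o/n 37 deg C 5% CO2; compound pin-transfer, 24 hr 37 deg C; Steady-Glo 30 min RT, luminescence read.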
In general terms: In qHTS, concentration-response curves come from the screen itself.
Turning to `NC(N)=NCCC[C@H](N)C(=O)O`, the compound was classed as inactive.
Same read-out and setting: for `CNCCC(Oc1ccc(C(F)(F)F)cc1)c1ccccc1` (configuration not stated) the value was “inactive”.
Same read-out and setting: for `CC(CN1c2ccccc2Sc2ccccc21)N(C)C` (configuration not stated) the value was “inactive”; for `CN1CCN(C2Cc3ccccc3Sc3ccc(Cl)cc32)CC1` (configuration not stated), “inactive”.
With `CC1=C(CC(=O)O)c2cc(F)ccc2/C1=C\c1ccc(S(C)(=O)=O)cc1`, the compound was classed as inactive.
For `OCc1cc(C(O)CNCCCCCCOCCCCc2ccccc2)ccc1O` (configuration not stated), the compound was classed as inactive.
The same measure, in the same setting: for `CN(C)CCCN1c2ccccc2Sc2ccc(Cl)cc21` the value was “inactive”.
On the same count and under the same terms, for `COC(=O)C1=C(C)NC(C)=C(C(=O)OC)C1c1ccccc1[N+](=O)[O-]` the value was “inactive”.
The same measure, in the same setting: for `CSc1ccc2c(c1)C(N1CCN(C)CC1)Cc1ccccc1S2` (configuration not stated) the value was “inactive”; for `N=c1c[n+](N2CCOCC2)[n-]o1`, “inactive”; for `CN(C)CC[C@@H](c1ccc(Cl)cc1)c1ccccn1`, “inactive”.
As for `Nc1cc(=O)[nH]c(N)n1`, the compound was called inactive.
With `CCN(CC)CCCC(C)Nc1c2ccc(Cl)cc2nc2ccc(OC)cc12` (configuration not stated), the outcome was inactive.
In the case of `COc1ccc(Cl)cc1C(=O)NCCc1ccc(S(=O)(=O)NC(=O)NC2CCCCC2)cc1`, the compound was called inactive.
Same read-out and setting: for `CCCn1cnc2c1c(=O)n(CCCCC(C)=O)c(=O)n2C` the value was “inactive”.
`CC(CN(C)C)CN1c2ccccc2CCc2ccccc21` (configuration not stated): the call was inactive.
